The record followed here is PubChem BioAssay.

Test [1] in a line: stimulators of nuclear beta-catenin in C2C12, primary screen, imaging, WNT3A-conditioned medium, mouse C2C12, NPC library (AID 1117326; in the data active = nuclear beta-catenin stimulation mostly above about 4.2%, no sharp cut-off; inactive = mostly below about 10%; also: reference of the scale not given here). The conditions noted are these: stronger effect = higher value.
The nature of test [2]: stimulators of insulin release from INS-1E, primary screen, cell-based, 5 mM glucose, NPC library (AID 1117329). Also: reference of the scale not given here. As to conditions: rat INS-1E insulin secretion, at 10 µM, stronger effect = higher value.
Test [3] in a line: growth inhibition of GSK3B-pretreated HCT116 cells – cell-based, CellTiter-Glo, 0.2 to 20 µM (AID 1117336;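 active = compounds lowering colon cancer cell viability after pretreatment blocking the GSK3B kinase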). As to conditions: HCT116 viability after GSK3B inhibitor, at 20 µM, stronger effect = higher value.
Test [4] is described as follows: inhibition of endothelial tube formation, primary screen, imaging, VEGF stimulated, CD31 staining, tube area, NPC library (AID 1117340;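 active = compound that reduces growth-factor-driven endothelial tube area in a mixed cell culture, no cutoff stated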). As to conditions: VEGF-stimulated ADSC/ECFC co-culture, at 10 µM, stronger effect = higher value.
The nature of test [5]: glucagon-like peptide 1 release enhancers, primary assay, NCI-H716 cell line, NPC library (AID 1117341;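 active = compound raises GLP1 secretion from the human gut endocrine cells, with no numeric limit stated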; also: reference of the scale not given here). The conditions noted are these: NCI-H716 cells, at 10 µM, stronger effect = higher value.
The nature of test [6]: HCT116 colon cancer cell growth inhibition, primary screen, CellTiter-Glo luminescence, NPC library (AID 1117342;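 active = compounds that lower survival of HCT116 colon cancer cells in the luminescence readout, no numeric limit stated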). The conditions noted are these: at 20 µM (top of the series). Background: In ATP-based viability assays light output follows the ATP content of the culture.
Test [7] is described as follows: CellTiter-Glo luminescent readout of SW480 viability loss, NPC library primary (AID 1117343;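 active = compounds that lower viability of the colon cancer cells in the luminescence readout, with no numeric limit stated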). As to conditions: CellTiter-Glo luminescence; at 20 µM (top of the series) unless noted.
Test [8] is described as follows: decreased DLD-1 cellular survival, CellTiter-Glo luminescent readout, NPC compound collection, primary HTS (AID 1117346;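 active = compounds that lower survival of DLD-1 colon cancer cells in the luminescence readout, no cutoff given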). As to conditions: DLD-1 viability, CellTiter-Glo luminescence; at 20 µM (top of the series).
Test [9] can be described thus: survival rescue of mitochondrial mutant cells in low glucose, primary screen, MELAS cybrids, Rieske KO mouse fibroblasts, CellTiter-Glo (AID 1508586;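 active = mean z-score across replicates of 1.96 or higher in either the MELAS or the Rieske mutant cell line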;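 also: z relative to plate mean and SD of compound and empty wells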).
For test [10], the target named is NAD(+) hydrolase SARM1 (Homo sapiens) (UniProt Q6SZW1). In words: SARM1 TIR NADase inhibitors, cell lysate, NAD-Glo luminescence (AID 1508614;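 active = compound whose remaining NAD level is above about 45 nM, limit read from the data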;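 also: higher remaining NAD means stronger inhibition of SARM1 NADase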). As to conditions: SAM-TIR HEK293T lysate NADase, at 1 µM, stronger effect = higher value.
Test [11] addresses ATP-dependent translocase ABCB1 (Homo sapiens) (UniProt P08183). The test can be described thus: MDR1 (ABCB1) efflux transporter inhibition, cell-based (AID 377; in the data active = fluorescence slope change above about 50%). As to conditions: MDR1-expressing cells, fluorescent substrate accumulation slope; stronger effect = higher value; concentration not given here.
The mark [12] stands for this setting: MELAS cybrid survival, CellTiter-Glo 48 h, stronger effect = higher value.
The mark [13] stands for this setting: Rieske KO mouse fibroblast survival, CellTiter-Glo 72 h.

Records with an inconclusive call do not appear. Calls of active or inactive are those of the source.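 The calls were made as follows, unless noted: active = compound raises insulin release from rat beta cells at 5 mM glucose, no numeric limit stated; inactive = the rest.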

Sequence of NAD(+) hydrolase SARM1 (Homo sapiens) (Q6SZW1 whole entry, looked up): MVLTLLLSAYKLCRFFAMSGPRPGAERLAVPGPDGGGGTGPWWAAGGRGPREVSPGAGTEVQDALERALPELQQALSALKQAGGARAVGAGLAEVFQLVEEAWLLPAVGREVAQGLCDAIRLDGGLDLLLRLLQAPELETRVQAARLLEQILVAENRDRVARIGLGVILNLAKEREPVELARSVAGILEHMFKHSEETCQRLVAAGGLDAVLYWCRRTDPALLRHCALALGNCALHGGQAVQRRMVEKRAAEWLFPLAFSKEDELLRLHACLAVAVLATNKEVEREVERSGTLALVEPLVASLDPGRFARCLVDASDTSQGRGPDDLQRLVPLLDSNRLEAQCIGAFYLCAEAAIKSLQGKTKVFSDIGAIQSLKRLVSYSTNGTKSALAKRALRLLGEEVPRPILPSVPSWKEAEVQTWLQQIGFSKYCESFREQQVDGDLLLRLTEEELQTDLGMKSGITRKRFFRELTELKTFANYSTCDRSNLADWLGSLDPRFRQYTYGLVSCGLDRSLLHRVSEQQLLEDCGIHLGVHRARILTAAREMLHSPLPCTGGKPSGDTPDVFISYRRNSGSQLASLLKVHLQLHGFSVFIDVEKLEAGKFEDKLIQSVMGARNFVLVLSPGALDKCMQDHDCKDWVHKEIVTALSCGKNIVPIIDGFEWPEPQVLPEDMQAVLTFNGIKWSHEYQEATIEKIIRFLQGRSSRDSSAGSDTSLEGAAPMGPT
Sequence of ATP-dependent translocase ABCB1 (Homo sapiens) (P08183 whole entry, looked up): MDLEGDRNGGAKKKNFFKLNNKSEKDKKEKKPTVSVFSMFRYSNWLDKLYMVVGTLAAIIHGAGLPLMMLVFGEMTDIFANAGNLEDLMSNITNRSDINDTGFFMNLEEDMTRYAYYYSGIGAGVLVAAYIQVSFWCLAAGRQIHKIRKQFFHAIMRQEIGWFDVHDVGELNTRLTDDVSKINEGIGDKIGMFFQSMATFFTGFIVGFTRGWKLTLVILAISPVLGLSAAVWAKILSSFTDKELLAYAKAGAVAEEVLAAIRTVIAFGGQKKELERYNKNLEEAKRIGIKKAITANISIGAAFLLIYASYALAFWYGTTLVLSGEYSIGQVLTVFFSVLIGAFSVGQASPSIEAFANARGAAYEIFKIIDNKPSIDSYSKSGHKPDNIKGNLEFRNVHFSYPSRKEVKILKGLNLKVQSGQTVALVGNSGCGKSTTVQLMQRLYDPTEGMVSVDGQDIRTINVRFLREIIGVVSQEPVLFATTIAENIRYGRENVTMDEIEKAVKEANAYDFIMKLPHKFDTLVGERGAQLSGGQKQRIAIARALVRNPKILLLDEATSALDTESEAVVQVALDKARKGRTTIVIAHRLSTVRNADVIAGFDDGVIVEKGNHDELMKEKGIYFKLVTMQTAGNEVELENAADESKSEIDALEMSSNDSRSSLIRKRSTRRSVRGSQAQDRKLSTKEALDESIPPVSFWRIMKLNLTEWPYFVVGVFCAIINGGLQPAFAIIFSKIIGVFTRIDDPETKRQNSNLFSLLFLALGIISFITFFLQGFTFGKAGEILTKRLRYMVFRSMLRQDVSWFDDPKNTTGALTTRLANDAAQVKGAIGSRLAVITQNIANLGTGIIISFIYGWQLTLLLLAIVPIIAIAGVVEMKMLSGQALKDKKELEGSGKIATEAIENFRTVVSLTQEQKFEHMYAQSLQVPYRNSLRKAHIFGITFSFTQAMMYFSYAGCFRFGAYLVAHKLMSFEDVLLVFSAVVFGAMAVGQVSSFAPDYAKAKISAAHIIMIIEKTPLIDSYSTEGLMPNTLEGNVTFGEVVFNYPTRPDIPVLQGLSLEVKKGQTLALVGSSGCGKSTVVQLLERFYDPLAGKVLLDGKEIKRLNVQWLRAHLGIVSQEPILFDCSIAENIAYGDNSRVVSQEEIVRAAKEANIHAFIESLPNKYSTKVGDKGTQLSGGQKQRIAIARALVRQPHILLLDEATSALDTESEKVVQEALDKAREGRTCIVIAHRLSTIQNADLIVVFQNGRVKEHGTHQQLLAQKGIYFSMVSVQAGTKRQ

Consider `NCCNCCNCCNCCN`, for which the nuclear beta-catenin stimulation in test [1] (at 10 µM) was -1.7% (inactive); in test [1] (stimulation, at 2 µM), -1.3%. In addition, the insulin secretion stimulation in test [2] was 4.1% (inactive). For the same compound, in test [3], the viability decrease is -0.2% (inactive). Further, the tube area decrease in test [4] is -4.2% (inactive). Further, the GLP1 secretion stimulation in [5] is -2.1% (inactive). Besides, the inhibition of viability in test [6] was 16% (inactive). The viability decrease (inhibition) in test [7] is 17.8% (inactive); in test [8], 4.2% (inactive). Besides, the figures for the z-score in test [9] (setting [12]) and in test [9] (setting [13]) were -0.618 (inactive) and 0.462, respectively.
For the compound `O=C1OC2(c3ccccc31)c1cc(I)c(O)c(I)c1Oc1c2cc(I)c(O)c1I`, the nuclear beta-catenin stimulation in [1] (at 10 µM) is 1.2% (inactive); in [1] (stimulation, at 2 µM), 1.9%. Moreover, the insulin secretion stimulation in test [2] is 1.6% (inactive). Besides, the viability decrease in test [3] is -45.8% (inactive). In [4], the tube area decrease was 12% (inactive). Further, the GLP1 secretion stimulation in test [5] is 24.3% (active). For the same compound, the inhibition of viability in test [6] is -2.6% (inactive). Moreover, the results for the viability decrease (inhibition) in test [7] and in test [8] were 24.4% (inactive) and -14.4% (inactive), respectively. Also, in test [10], the remaining NAD is 10 nM (inactive).
As to `Clc1cc(Cl)c(OCC#CI)cc1Cl`, the nuclear beta-catenin stimulation in [1] (at 10 µM) is 62.3% (active); in test [1] (stimulation, at 2 µM), 21.7%. For the same compound, the insulin secretion stimulation in [2] was 9.6% (inactive). Besides, the viability decrease in test [3] was 93.8% (active). Also, the tube area decrease in test [4] was 106% (active). Also, in test [5], the GLP1 secretion stimulation is -0.7% (inactive). In addition, the inhibition of viability in test [6] was 92% (active). Also, the viability decrease (inhibition) was 100% (active) in [7] and 98.1% (active) in test [8]. For the same compound, the z-score in test [9] (setting [12]) is -0.965; in [9] (setting [13]), 8.41.
Consider `CO/N=C(\C(=O)N[C@@H]1C(=O)N2C(C(=O)O)=C(CSc3nc(=O)c(O)nn3C)CS[C@H]12)c1csc(N)n1`, for which the nuclear beta-catenin stimulation was -1.8% (inactive) in [1] (at 10 µM) and -0.3% in test [1] (stimulation, at 2 µM). Besides, in test [2], the insulin secretion stimulation was 0% (inactive). Also, in test [3], the viability decrease is -26.6% (inactive). In addition, the tube area decrease in test [4] was -1.5% (inactive). Further, the GLP1 secretion stimulation in [5] was -1.7% (inactive). The inhibition of viability in test [6] is -9.17% (inactive). For the same compound, the viability decrease (inhibition) is 8.2% (inactive) in [7] and -15.1% (inactive) in test [8]. In addition, in test [10], the remaining NAD was 10 nM (inactive).
Consider `CCOc1ccccc1OCC1CNCCO1` (stereo not given), for which the fluorescence slope change in test [11] is 51.5% (active). Further, the nuclear beta-catenin stimulation in test [1] (at 10 µM) was 0.4% (inactive); in test [1] (stimulation, at 2 µM), -0.3%. In addition, the insulin secretion stimulation in [2] is 1.75% (inactive). Further, in [3], the viability decrease was 1.7% (inactive). In addition, the tube area decrease in [4] is -7% (inactive). For the same compound, in test [5], the GLP1 secretion stimulation was -0.1% (inactive). Besides, the inhibition of viability in test [6] was 32.4% (inactive). In addition, the viability decrease (inhibition) in test [7] is -7.1% (inactive); in test [8], -5.4% (inactive). Further, the results for the z-score in test [9] (setting [12]) and in test [9] (setting [13]) were 0.538 (inactive) and -0.146, respectively.
On to `CN(C)CCOC1=Cc2ccccc2Sc2ccc(Cl)cc21`, for which the nuclear beta-catenin stimulation is 31.6% (inactive) in [1] (at 10 µM) and -1% in [1] (stimulation, at 2 µM). For the same compound, the insulin secretion stimulation in test [2] was 14.5% (inactive). For the same compound, in test [3], the viability decrease was 99.3% (active). Moreover, the tube area decrease in test [4] was 89.3% (active). Also, the GLP1 secretion stimulation in test [5] was -2.6% (inactive). Further, the inhibition of viability in test [6] was 99% (active). Besides, the viability decrease (inhibition) in test [7] is 102% (active); in test [8] it was 97.6% (active). Further, the z-score is 0.153 (inactive) in [9] (setting [12]) and 0.114 in [9] (setting [13]).
On to `N[C@@H](Cc1ccc(O)cc1)C(=O)O`, for which the nuclear beta-catenin stimulation in test [1] (at 10 µM) is -2% (inactive); in test [1] (stimulation, at 2 µM) it was -0.2%. Also, in test [2], the insulin secretion stimulation was 3.9% (inactive). For the same compound, in [3], the viability decrease is -7.6% (inactive). Also, in [4], the tube area decrease was 1% (inactive). In addition, the GLP1 secretion stimulation in test [5] was 3% (inactive). Besides, the inhibition of viability in test [6] is 3.9% (inactive). Also, the figures for the viability decrease (inhibition) in [7] and in test [8] were -0.8% (inactive) and -0.1% (inactive), respectively. In addition, in test [10], the remaining NAD is 10 nM (inactive).
